# Screening data (PubChem)
# Chronic BCR inh: blocks chronic active B-cell receptor signaling. ABC-DLBCL IkBa-CBG/CBR reporter, luminescence ratio, 4 h. Potency, µM (titrated, usually from 46.1 µM), for the others: at the highest dose activity change, negative = inhibition, usual class: inhibitors. hit rate 0.05% among 340,000; active = well fitted inhibition curve with a large enough effect in the signal ratio, with a control signal flat, not every such curve was filed as active; inconclusive = small, poorly fitted or top-dose-only effect, or effect the other way, or a change in a side signal; the % refers to the signal ratio;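 note: plate controls were basal doxycycline-induced cells for no effect and cells given 10 µM MG132 for full effect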
#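 TMD8 human ABC-DLBCL cells with doxycycline-inducible IκBα–green luciferase fusion and unfused red luciferase, in 0.5% FBS medium; compounds up to 46 uM, 4 h at 37C. Green/red luminescence ratio, filter-overlap corrected, fitted to concentration-response curves.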
# Pin1 inh: blocks the human prolyl isomerase Pin1 | Q13526 | Pin1 FP peptide displacement, HiFluor488, 10 min | Potency, µM (titrated, usually from 115 µM), for the others: at the highest dose activity, negative = inhibition, usual class: inhibitors | hit rate 0.009% among 390,000; active = well fitted inhibition curve with a large enough effect in the polarisation, with a control signal flat, not every such curve was filed as active; inconclusive = small, poorly fitted or top-dose-only effect, or effect the other way, or a change in a side signal; inactive = no such curve, though single readings can be large or run the other way; the % refers to the polarisation; note: % is set by controls: 0 for no effect and ±100 for the full control effect
# Anesthetic bind: binds horse apoferritin like a general anesthetic | hit rate 0.074% among 350,000 | apoferritin/1-aminoanthracene competitive binding, fluorescence | AID 485281 | Potency, µM (top dose mostly 77.5 µM), without a hit: at the highest dose activity change, negative = displacement, actives largely listed as inhibitors | P02791; note: % is set by controls: 0 for no effect and ±100 for the full control effect; nearly all actives have a fitted effect of over 20% in size
#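 Concentration-response curves derived by four-parameter Hill fitting of normalized fluorescence, where compounds displaced 1-AMA from 10 uM horse apoferritin following a brief 10 min room-temperature incubation; propofol titration acted as positive control.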
# FEN1 inh-1: human FEN1 inhibition; P39748; Recombinant FEN1 flap cleavage, fluorescence, 15 min; Potency, µM (doses to about 114 µM), without a hit: at the top dose activity change, negative = inhibition, usual class: inhibitors; hit rate 0.35% among 390,000; note: % is set by controls: 0 for no effect and ±100 for the full control effect; nearly all actives have a fitted effect of over 65% in size
# Target sequence (P39748 whole entry, looked up): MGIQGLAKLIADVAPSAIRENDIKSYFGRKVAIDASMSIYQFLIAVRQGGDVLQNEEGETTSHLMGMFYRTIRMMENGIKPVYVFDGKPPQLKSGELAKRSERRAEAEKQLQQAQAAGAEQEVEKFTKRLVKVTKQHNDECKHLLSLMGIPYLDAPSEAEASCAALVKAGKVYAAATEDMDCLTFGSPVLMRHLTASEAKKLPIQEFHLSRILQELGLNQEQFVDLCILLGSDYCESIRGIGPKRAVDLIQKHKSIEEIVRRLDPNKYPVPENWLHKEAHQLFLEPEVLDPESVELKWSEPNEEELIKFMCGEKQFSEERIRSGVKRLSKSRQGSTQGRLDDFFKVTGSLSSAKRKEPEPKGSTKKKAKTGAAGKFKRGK
#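 Compounds are tested as a concentration series against 10 nM FEN1; after a 15 min room-temperature preincubation, 50 nM substrate starts cleavage, with plate reads at 0 and 15 min. Normalized responses are fitted by a Hill equation.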
# B2AR arrestin: agonists driving beta-arrestin recruitment to human beta2-adrenergic receptor. P07550. beta-arrestin recruitment to beta2AR, cell-based reporter. Potency, µM (highest dose often 46.1 µM), for inactives: top-dose activation, hits mostly activators. hit rate 0.02% among 330,000. AID 492947;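 note: 0% = DMSO controls and full agonism = EC100 isoproterenol or metaproterenol; nearly all actives have a fitted effect of over 65% in size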
# PGK inhibitor: T. brucei PGK inhibition; P07378; PGK/GAPDH coupled, Kinase-Glo luminescence, 60 min; Potency, µM (doses to about 57.5 µM), without a hit: at the top dose activity change, negative = inhibition, actives largely listed as inhibitors; hit rate 0.043% among 380,000; AID 602233; note: % is set by controls: 0 for no effect and ±100 for the full control effect; nearly all actives have a fitted effect of over 60% in size
#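 Recombinant glycosomal PGK reaction used 1,3-bisphosphoglycerate generated in-well by GAPDH (100nM final) in 100mM TEA pH 7.6, 5mM MgCl2, 0.01% Tween-20. After 60 minutes at room temperature, ATP was read by Kinase-Glo Plus luminescence end-point.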
# FEN1 inh-2: FEN1 inhibition, cherry-pick retest. shares compounds with FEN1 inh-1. FEN1 flap cleavage, TAMRA/BHQ2 fluorogenic DNA substrate. Potency, µM, hits mostly inhibitors. hit rate 79% among 880. AID 720498; note: nearly all actives have a fitted effect of over 60% in size
# Active calls of the source: *; i = inactive; ? = inconclusive; . = no result shown. This is a sample that favours compounds with a hit; in the whole collection about 0.45% have one here. Unless noted, calls come from the whole dose curve; as a rule, active = well fitted curve in the direction sought with a large enough effect; inconclusive = small, poorly fitted or top-dose-only effect, or another doubt; inactive = no such curve, though single readings can be large; an effect the other way counts as inactive or inconclusive. Potency is the fitted concentration of half-maximal effect.
SMILES,Chronic BCR inh,Pin1 inh,Anesthetic bind,FEN1 inh-1,B2AR arrestin,PGK inhibitor,FEN1 inh-2
Cc1ccc(Cl)cc1N1CCN(C(=O)C2CCN(S(=O)(=O)c3ccc4c(c3)oc(=O)n4C)CC2)CC1,?,13%,-10%,-14%,.,2%,.
COc1ccc(-c2nc(SCC(=O)NC(C)CCc3ccccc3)n[nH]2)cc1 (stereo not drawn),.,?,197%,0%,.,i,.
COc1ccc(CN2C(=O)NC(=O)/C(=C/c3ccc([N+](=O)[O-])s3)C2=O)cc1,11%,?,-2%,14µM*,-1%,?,17*
CC[n+]1c(/C=C/C=C/c2ccc(N(C)C)cc2)sc2ccccc21,1%,63%,-8%,50µM*,-1%,?,38*
Oc1ccc2c3c1O[C@H]1c4oc5ccccc5c4C[C@@]4(O)C(C2)N(CC2CC2)CC[C@]314,.,.,0%,.,.,.,.
O=C1NC(=S)NC(=O)C1=Cc1cccn1-c1ccc(O)cc1,?,.,?,35µM*,0%,?,76*
